An excerpt weighted towards active compounds, which were near 2.9% of everything screened.
TSHR antag – Antagonists of the Thyroid Stimulating Hormone Receptor: HTS campaign; TSHR-expressing cells, TSH-stimulated cAMP HTRF, 2 h; active compounds read low; activity change, negative = inhibition, % at 11.5 µM; 330,000 tested, 0.2% active; AID 504810, 2011;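 active = activity change below a set negative limit, meaning inhibition stronger than a set level, cut at about -70% in these data; inconclusive = activity change between two set negative limits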
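Inhibition of cAMP made by TSHR-expressing cells under TSH stimulation (4nM final, EC80; 2 h, 37 deg C) is quantified with a one-step lysis HTRF kit, anti-cAMP cryptate versus cAMP-d2.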
D3 ag – qHTS of D3 Dopamine Receptor Agonist: qHTS; D3R DiscoveRx beta-arrestin cells, luminescence, 90 min; AID 652048, 2013; max activation, %; 410,000 tested, 0.58% active; in the data active = max activation above about 30%
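Agonist-mode cell screen: cells plated at 1500/well and incubated overnight at 37 °C, then exposed to library compounds for 90 min at 37 °C. Detection reagent was added for 30–60 min at room temperature, and luminescence was read.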
B2AR arrestin – qHTS assay of beta-arrestin-biased ligands of beta2-adrenergic receptor | Beta-2 adrenergic receptor (Homo sapiens), P07550 | 330,000 tested, 0.02% active | Potency, µM (top dose mostly 46.1 µM), actives largely listed as activators | AID 492947, 2010 | beta-arrestin recruitment to beta2AR, cell-based reporter; active = well fitted activation curve with a large enough effect; inconclusive = small, poorly fitted or top-dose-only effect; also: nearly all actives have a fitted effect of over 65% in size
D3 antag – qHTS of D3 Dopamine Receptor Antagonist: qHTS; D(3) dopamine receptor (Homo sapiens), P35462; max response, negative = inhibition, %; 360,000 tested, 2.5% active; D3R cells, DiscoveRx beta-arrestin luminescence, antagonist mode; active compounds read low; in the data active = max response below about -50%; inconclusive = no clear call, values can overlap the other calls
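Cells expressing the human receptor were seeded at 1500 cells/well, incubated overnight at 37 degrees C in 5% CO2, then exposed to library compounds with dopamine controls for 90 minutes at 37 degrees C before luminescent detection.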
Hits are given with their value; 0 = inactive; ? = inconclusive; - = no result given; + = active, no number; ! = a repeat was not active.

SMILES	TSHR antag	D3 ag	B2AR arrestin	D3 antag
c1ccc(COc2cccc(CN3CCc4ccccc4C3)c2)cc1	0	0	0	-87.0
COc1ccc(/C=N/NC(=O)c2ccncc2)cc1CN1CCN(c2ccc(F)cc2)CC1	0	0	0	-55
COc1ccc(CCNC(=O)c2cc(C(=O)c3cc(C)ccc3O)cn(CCc3ccc(OC)cc3)c2=O)cc1	0	30.7	0	0
CC1CC(N(C(=O)c2ccco2)c2ccccc2)c2ccccc2N1 (centres undefined)	0	0	0	-58
CCOc1cc(CC(=O)N[C@@H](CC(C)C)c2ccccc2N2CCCCC2)ccc1C(=O)O	0	96!	0	0
NC(=S)NN=Cc1c[nH]c2nccnc12	-	0	-	+
O=C(c1ccc(Br)s1)N1CCN(Cc2ccc3c(c2)OCO3)CC1	0	0	0	-95
COc1ccc(-c2ccc(C)cc2)cc1[C@H]1[C@H]2C=CC[C@@H](C)[C@@H]2C(=O)N1Cc1ccccc1	0	0	0	0
CCOC(=O)c1cnc2ccc(C)cc2c1Nc1ccc(N2CCOCC2)cc1	0	0	0	-59
CCN(CC)S(=O)(=O)c1ccc(C(=O)Nc2nnc(C(C)C)s2)cc1	0	0	0	-69
COc1ccc(NCc2ccccc2-c2nnc(-c3ccccc3)o2)cc1Cl	-	0	-	-
Cc1ccc(NC(=O)CN2C(=O)CCc3cc(S(=O)(=O)N4CCOCC4)ccc32)cc1F	-	0	-	-
CN(C)C(CNc1ccc(C(F)(F)F)cn1)c1ccccc1 (centres undefined)	0	0	0	-58.6
CC1CN(C(=O)N2CCC(C(=O)NC3CCCCCC3)CC2)c2cc(Cl)ccc2O1 (centres undefined)	-	0	-	-
CN(CC(=O)Nc1cc(S(=O)(=O)N2CCCC2)ccc1Cl)Cc1ccc2c(c1)OCO2	0	0	0	0
Cc1nc(N2CCOCC2)c2c(C(=O)Nc3cccc(C(F)(F)F)c3)c(C)oc2n1	-	0	-	-
COCCCNC(=O)c1cc2c(=O)oc3ccc(C)cc3c2s1	-	0	-	-
COc1ccc(-c2cc(C(F)(F)F)nc(S(C)(=O)=O)n2)cc1	0	0	0	-75.1
Cc1cc(SCC(=O)c2cccs2)nc2c(C)cccc12	0	0	0	0
Cc1ccc(NC(=O)C(C)N2CCc3ccccc3C2)cc1 (centres undefined)	0	0	0	-76
CC(C)NC(=O)COc1coc(CN2CCN(c3ccccc3F)CC2)cc1=O	-124.3	0	0	0
CCCCSc1ncnc2c1c(-c1ccccc1)cn2-c1cccc(F)c1	-	0	-	-
CCN1CCN(c2nc(Nc3cccc(OC)c3)nc(N)c2[N+](=O)[O-])CC1	0	0	0	0
O=C1CCC[C@@H]2C[C@@]3(C[C@@H]4CCN1[C@H]24)Nc1cc([N+](=O)[O-])ccc1NC3=NC1CCCCC1	-	0	-	?
CCOc1cc(N2C(=O)CC3CS(=O)(=O)CC32)c(OCC)cc1NC(=O)c1ccccc1 (centres undefined)	0	0	0	-62.3
SMILES	TSHR antag	D3 ag	B2AR arrestin	D3 antag
CCN1CCc2c(sc3c2c(NCc2ccco2)nc2nnnn23)C1	0	0	0	-65
CCc1ccc(CN2CCC(CO)(CC3CCCCO3)CC2)o1 (centres undefined)	0	0	0	?
Cc1ccc(-c2c3c(=O)n(C)c(=O)n(C)c3c3n2-c2ccccc2NC3c2ccc(C)cc2O)cc1 (centres undefined)	-	47.1	-	-
CC(CN1CCCCC1)NC(=O)c1scnc1-c1ccccc1 (centres undefined)	-	0	-	-84
COc1cccc(Cn2c(=O)n(-c3ccccc3C)c(=O)c3c2c2cc(C)ccc2n3C)c1	-	0	-	-
COc1ccc(OC)c(-c2cc(C(=O)NCc3cccs3)no2)c1	0	0	0	-95.8
COc1ccc(CNC(=O)c2sc(=O)n(Cc3ccccc3C)c2C)cc1	-	0	-	0
COc1ccc(NC(=O)CN2C(=O)COc3ccc(S(=O)(=O)N4CCCCC4)cc32)cc1Cl	-	0	-	-
COc1ccc(C(=O)NCC(c2ccco2)N(C)C)cc1S(=O)(=O)NCc1ccc(Cl)cc1 (centres undefined)	0	0	0	-96.5
CCN(CC)c1nn2c(=O)c(C(=O)NCc3cccc(OC)c3OC)cnc2s1	-	0	-	-
Cc1cccc(NC(=S)N2CCN(Cc3ccccc3)CC2)c1C	0	0	0	0
CN1c2ccccc2C(O)=C(C(=S)Nc2ccc(Cl)cc2)S1(=O)=O	0	0	0	-87
Cc1cc(NC(=O)CSc2nc(-c3cccs3)cc(C(F)(F)F)n2)no1	0	0	0	0
CC(=O)N=C1C=CC(=CN(O)C(C)(C)Cc2ccccc2)C=C1	0	0	0	-53.8
COCCNC(=O)c1cc(OC)c(OC)cc1[N+](=O)[O-]	0	0	0	0

Source: PubChem
